In the supplement of paper PMC11732987, “Enantioselective OTUD7B fragment discovery through chemoproteomics screening and high-throughput optimisation” (Communications Chemistry, 2025):

Legend:
Assay in all cases: log2 ratio of Biotin-Ahx-Ub-VS probe labelling (fragment/DMSO); higher = less target engagement (more negative = stronger competition), active = hit call of the paper (q ≤ 0.05, log2 ratio ≤ -1)
Conditions in all cases: compound concentration: 200 uM; treatment time: 3 h
[1] = biological target: USP34 (UniProt Q70CQ2)
Chain of USP34 (Q70CQ2 whole entry, the tested form may be a part): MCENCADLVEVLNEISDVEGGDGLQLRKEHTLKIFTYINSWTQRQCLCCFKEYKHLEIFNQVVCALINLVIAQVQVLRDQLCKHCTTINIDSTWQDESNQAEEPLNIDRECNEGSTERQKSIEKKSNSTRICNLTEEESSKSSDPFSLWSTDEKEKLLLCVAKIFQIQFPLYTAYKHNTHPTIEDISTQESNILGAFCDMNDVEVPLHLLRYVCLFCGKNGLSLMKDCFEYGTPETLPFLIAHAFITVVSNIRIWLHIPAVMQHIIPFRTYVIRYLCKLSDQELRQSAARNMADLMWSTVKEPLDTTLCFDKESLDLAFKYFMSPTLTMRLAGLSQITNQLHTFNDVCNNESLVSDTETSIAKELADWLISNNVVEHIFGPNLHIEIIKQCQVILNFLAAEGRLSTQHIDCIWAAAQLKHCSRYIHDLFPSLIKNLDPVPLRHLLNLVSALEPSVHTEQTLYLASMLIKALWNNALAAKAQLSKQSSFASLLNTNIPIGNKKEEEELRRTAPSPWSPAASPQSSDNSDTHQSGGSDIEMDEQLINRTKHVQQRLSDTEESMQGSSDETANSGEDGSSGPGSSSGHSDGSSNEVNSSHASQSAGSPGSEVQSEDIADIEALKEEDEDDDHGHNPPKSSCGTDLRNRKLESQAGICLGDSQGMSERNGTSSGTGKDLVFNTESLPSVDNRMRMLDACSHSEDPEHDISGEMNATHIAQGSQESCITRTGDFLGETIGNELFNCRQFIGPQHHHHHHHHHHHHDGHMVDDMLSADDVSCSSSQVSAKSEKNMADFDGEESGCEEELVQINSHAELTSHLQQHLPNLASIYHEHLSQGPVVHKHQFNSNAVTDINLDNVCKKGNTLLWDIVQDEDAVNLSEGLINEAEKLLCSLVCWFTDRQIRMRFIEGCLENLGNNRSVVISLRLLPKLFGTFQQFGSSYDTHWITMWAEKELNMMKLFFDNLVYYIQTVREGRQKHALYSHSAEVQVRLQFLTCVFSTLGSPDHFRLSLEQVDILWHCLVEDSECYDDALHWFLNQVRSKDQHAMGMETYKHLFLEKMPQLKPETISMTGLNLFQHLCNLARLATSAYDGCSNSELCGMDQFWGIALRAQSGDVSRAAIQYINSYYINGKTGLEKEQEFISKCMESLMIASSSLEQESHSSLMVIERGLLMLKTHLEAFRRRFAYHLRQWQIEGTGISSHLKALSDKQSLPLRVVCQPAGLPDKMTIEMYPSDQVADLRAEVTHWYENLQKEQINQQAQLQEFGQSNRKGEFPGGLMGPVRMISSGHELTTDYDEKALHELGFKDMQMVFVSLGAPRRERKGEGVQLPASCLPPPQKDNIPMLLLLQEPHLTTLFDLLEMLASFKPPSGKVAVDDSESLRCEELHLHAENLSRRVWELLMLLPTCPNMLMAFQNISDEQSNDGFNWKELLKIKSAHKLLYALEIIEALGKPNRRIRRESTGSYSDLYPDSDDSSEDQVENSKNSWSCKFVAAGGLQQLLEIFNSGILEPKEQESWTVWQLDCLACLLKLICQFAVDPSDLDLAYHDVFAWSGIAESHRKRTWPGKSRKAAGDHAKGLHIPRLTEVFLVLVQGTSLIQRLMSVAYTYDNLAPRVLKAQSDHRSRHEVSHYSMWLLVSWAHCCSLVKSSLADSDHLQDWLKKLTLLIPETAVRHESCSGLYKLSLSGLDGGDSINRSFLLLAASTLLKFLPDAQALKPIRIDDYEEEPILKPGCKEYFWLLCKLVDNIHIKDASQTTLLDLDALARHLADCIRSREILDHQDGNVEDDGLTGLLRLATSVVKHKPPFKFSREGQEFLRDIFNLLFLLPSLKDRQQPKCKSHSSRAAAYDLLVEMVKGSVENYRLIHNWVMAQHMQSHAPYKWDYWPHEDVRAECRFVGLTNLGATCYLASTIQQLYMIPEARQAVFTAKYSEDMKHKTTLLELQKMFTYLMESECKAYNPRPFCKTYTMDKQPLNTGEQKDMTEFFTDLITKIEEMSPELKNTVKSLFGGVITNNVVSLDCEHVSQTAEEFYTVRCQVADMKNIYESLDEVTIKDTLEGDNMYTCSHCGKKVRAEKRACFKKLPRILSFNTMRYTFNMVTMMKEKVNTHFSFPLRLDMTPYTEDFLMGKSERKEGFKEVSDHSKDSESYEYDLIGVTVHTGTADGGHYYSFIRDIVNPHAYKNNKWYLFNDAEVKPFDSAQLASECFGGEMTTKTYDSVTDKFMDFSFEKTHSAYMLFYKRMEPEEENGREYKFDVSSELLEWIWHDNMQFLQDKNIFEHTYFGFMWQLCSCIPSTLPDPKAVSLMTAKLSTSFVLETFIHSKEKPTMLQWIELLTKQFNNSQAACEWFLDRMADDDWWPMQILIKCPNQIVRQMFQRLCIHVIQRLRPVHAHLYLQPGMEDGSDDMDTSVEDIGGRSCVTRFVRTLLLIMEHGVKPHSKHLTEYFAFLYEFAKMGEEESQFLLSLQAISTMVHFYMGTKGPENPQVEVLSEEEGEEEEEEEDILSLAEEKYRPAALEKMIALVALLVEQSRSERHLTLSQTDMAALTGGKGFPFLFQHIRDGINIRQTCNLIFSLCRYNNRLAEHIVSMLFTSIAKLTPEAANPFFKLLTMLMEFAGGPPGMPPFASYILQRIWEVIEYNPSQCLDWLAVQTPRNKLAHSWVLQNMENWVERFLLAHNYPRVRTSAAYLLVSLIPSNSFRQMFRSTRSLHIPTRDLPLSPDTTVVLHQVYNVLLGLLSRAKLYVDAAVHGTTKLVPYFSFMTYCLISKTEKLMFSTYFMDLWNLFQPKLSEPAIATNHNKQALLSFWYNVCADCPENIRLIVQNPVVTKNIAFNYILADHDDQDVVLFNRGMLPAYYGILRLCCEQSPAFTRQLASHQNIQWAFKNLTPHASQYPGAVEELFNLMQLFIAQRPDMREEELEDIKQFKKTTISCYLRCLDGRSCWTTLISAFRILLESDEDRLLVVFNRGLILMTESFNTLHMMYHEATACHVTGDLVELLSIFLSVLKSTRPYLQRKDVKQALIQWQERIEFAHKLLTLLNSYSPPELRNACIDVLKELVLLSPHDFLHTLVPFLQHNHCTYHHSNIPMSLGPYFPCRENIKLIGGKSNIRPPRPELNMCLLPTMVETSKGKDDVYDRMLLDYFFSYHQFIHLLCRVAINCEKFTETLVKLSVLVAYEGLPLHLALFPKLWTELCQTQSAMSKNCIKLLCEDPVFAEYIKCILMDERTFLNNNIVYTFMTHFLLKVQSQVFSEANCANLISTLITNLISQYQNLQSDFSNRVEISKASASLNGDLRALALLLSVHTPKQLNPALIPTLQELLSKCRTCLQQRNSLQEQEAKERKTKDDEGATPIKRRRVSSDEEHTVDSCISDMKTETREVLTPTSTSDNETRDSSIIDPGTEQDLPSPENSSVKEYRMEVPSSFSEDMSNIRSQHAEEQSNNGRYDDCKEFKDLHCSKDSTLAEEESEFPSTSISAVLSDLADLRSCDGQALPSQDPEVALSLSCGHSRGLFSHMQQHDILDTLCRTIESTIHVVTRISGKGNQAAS
Outline: (§1)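 Average log2 ratios of fragment over vehicle were obtained by unpaired t-test from global-median-normalised Spectronaut label-free quantities. Proteins with ≥2 unique peptides were included. HEK293T lysate (495 µg per sample) was treated in triplicate with fragment at 200 µM or vehicle for 3 h, then with Biotin-Ahx-Ub-VS at 0.5 µM final for 1 h, and labelled DUBs were NeutrAvidin-enriched and run by diaPASEF LC-MS/MS.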

[2] = biological target: T1, USP36 (UniProt Q9P275)
T1 sequence (whole entry): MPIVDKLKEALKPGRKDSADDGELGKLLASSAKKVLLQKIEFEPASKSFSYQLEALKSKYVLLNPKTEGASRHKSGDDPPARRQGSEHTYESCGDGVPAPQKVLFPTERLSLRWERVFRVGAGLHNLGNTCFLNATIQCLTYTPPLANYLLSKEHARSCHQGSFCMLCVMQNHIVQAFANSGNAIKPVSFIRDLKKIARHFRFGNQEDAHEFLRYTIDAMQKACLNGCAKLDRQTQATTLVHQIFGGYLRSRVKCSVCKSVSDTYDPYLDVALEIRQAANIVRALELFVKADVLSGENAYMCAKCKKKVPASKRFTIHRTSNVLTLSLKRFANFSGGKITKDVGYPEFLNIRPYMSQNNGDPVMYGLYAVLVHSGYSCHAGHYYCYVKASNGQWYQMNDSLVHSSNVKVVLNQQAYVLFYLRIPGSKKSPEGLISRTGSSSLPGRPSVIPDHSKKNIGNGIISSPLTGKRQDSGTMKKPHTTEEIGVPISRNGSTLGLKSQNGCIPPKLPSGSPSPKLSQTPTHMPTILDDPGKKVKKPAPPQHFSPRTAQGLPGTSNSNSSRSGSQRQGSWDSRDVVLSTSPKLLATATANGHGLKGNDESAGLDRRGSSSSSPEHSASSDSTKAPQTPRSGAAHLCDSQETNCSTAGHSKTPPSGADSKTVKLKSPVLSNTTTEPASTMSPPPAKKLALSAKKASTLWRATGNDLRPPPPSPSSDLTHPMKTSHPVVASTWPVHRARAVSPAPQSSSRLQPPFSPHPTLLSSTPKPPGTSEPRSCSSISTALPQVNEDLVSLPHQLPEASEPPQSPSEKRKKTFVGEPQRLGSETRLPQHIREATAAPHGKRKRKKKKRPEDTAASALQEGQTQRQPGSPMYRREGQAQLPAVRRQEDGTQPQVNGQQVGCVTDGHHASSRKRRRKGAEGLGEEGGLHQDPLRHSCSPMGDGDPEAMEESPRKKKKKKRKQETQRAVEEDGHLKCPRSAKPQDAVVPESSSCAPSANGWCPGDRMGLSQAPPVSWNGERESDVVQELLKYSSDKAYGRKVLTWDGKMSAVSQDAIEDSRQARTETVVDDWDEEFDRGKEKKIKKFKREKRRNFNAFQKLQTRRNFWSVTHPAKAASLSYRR
Outline: as §1

[3] = biological target: T2, USP38 (UniProt Q8NB14)
T2 sequence (whole entry): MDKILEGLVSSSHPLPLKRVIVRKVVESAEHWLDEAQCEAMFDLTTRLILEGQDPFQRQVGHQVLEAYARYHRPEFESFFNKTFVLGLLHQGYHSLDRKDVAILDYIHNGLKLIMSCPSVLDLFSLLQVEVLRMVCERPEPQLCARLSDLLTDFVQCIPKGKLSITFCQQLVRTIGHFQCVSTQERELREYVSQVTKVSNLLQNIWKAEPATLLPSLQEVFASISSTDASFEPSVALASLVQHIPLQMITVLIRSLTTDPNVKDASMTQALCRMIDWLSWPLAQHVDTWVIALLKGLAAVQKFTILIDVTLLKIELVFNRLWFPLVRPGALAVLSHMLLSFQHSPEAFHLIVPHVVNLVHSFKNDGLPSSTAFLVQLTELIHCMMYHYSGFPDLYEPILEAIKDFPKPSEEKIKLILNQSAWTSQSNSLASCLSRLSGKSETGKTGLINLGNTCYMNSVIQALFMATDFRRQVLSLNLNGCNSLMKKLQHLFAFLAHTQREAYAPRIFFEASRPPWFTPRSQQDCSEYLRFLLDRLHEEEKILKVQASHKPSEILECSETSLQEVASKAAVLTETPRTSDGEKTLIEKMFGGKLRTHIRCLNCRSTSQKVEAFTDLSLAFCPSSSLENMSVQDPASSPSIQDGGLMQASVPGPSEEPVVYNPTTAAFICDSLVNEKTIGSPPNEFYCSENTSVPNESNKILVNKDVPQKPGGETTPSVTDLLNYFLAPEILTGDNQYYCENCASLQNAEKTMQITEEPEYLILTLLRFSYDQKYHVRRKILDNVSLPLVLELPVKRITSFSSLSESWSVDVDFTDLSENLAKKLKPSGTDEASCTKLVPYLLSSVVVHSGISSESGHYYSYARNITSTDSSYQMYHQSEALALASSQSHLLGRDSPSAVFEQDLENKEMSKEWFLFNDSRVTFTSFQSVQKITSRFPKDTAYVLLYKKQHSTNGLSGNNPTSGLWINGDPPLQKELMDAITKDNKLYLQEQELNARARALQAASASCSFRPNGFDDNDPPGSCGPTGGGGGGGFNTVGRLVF
Outline: as §1

[4] = biological target: T3, USP39 (UniProt Q53GS9)
T3 sequence (whole entry): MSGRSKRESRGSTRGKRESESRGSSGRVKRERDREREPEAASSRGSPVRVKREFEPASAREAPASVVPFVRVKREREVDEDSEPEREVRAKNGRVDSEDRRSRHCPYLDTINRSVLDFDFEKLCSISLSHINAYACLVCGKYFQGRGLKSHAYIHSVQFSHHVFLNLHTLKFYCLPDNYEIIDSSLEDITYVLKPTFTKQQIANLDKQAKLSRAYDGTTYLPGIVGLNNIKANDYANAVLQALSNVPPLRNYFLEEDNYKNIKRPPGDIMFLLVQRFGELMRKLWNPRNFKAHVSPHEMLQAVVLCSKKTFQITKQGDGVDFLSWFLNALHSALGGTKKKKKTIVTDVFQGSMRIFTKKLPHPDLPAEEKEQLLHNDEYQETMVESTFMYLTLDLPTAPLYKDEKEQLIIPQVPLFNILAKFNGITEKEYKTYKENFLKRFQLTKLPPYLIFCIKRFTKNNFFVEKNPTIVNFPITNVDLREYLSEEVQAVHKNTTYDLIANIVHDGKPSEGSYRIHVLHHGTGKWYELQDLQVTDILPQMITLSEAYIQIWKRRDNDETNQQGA
Outline: as §1

[5] = biological target: T4, USP4 (UniProt Q13107)
T4 sequence (whole entry): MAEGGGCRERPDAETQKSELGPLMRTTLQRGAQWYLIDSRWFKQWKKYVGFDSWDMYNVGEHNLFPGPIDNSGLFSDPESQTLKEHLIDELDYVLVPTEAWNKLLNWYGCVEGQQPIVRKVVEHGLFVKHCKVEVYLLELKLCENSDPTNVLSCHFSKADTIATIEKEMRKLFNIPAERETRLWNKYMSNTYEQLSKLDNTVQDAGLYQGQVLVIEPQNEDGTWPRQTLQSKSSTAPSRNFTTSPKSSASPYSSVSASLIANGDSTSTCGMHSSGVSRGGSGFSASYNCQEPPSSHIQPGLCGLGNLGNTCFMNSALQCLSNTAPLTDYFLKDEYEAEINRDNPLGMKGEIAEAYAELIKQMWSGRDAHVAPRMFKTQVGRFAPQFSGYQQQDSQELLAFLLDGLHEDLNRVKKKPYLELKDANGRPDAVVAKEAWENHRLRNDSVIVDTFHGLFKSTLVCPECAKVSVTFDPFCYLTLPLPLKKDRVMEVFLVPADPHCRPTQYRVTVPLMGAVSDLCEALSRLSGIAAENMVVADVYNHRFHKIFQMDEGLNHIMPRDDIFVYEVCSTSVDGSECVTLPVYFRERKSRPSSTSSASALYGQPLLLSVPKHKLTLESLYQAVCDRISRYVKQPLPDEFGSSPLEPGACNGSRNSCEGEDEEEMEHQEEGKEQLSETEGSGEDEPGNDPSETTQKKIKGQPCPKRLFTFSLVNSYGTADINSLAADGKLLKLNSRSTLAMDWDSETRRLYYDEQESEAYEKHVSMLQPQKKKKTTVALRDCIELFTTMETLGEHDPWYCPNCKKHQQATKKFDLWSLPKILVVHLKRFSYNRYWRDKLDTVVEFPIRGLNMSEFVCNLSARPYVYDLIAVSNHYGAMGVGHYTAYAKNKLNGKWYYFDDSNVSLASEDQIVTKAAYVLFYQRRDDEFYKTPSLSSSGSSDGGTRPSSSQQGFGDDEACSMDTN
Outline: as §1

Measured: log2 ratio of Biotin-Ahx-Ub-VS probe labelling

CN(CCc1ncc(Br)cn1)C(=O)CCl.Cl
inactive: [1] -0.228 | [2] -0.122 | [3] -0.00939 | [4] 0.3 | [5] -0.0898
